“And” between values parts separate entries of the source, which are not always exact repeats. Equal entries are not always repeated. About 79,000 compounds went through this panel and 15% of them were active in at least one assay; those are over-represented in the sample as a whole. The source made the active and inactive calls. No stated cut-off is given here; in the data, active means growth inhibition above about 70%; inactive means the rest.
Experiments:
[1] = NCI Yeast Anticancer Drug Screen. Data for the rad50 strain (AID 155);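 further: 0% = growth of vehicle-only cultures of the same strain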; conditions: S. cerevisiae rad50 strain growth inhibition; at 50.0 µM; hits give high values
How it was run: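 Readout: growth inhibition relative to vehicle-treated cultures. Compound exposure was carried out in a genetically defined yeast strain deficient in DNA damage repair.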

[2] = NCI Yeast Anticancer Drug Screen. Data for the mec2-1 strain (AID 157); conditions: S. cerevisiae mec2-1 strain, at 50.0 µM, hits give high values
How it was run: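 Compounds were applied to mec2-1 yeast cells. Their growth was then compared with that of vehicle-treated cultures to give growth inhibition.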

[3] = NCI Yeast Anticancer Drug Screen. Data for the sgs1 mgt1 strain (AID 161);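 further: 0% = growth of cultures given vehicle only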; conditions: S. cerevisiae sgs1 mgt1 strain, at 50.0 µM, hits give high values
How it was run: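 This yeast growth screen uses a strain with defined DNA-repair lesions; compound-treated growth is compared with vehicle-treated growth.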

[4] = NCI Yeast Anticancer Drug Screen. Data for the cln2 rad14 strain (AID 165);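 further: 0% = growth equal to vehicle treated cultures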; conditions: S. cerevisiae cln2 rad14 strain, at 50.0 µM, hits give high values
How it was run: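 Strain: cln2 rad14 yeast, altered in cell cycle control and DNA damage repair. Read-out: growth inhibition vs vehicle.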

[5] = NCI Yeast Anticancer Drug Screen. Data for the bub3 strain (AID 167); conditions: S. cerevisiae bub3 mutant strain, at 50.0 µM, hits give high values
How it was run: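 Readout: yeast growth inhibition, expressed relative to vehicle-only wells. The test organism is a mutant strain from a panel with lesions in DNA repair or checkpoint genes.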

[6] = NCI Yeast Anticancer Drug Screen. Data for the mlh1 rad18 strain (AID 175); conditions: S. cerevisiae mlh1 rad18 strain growth inhibition; at 50.0 µM; hits give high values
How it was run: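 A repair-deficient yeast strain is exposed to test compound, and growth is scored relative to vehicle-treated controls.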

Measured: growth inhibition

CCN(CC)CCCNC
inactive: [1] 6.2% and 26.6% | [2] -4.75% and 7.75% | [3] 3.2% and 3.7% | [4] 2.25% and -25.1% | [5] -9.6% and -4.5% | [6] 7.3% and 25.2%

CC(=O)OCC1OC(n2c(=S)n(-c3ccccc3)c(=O)c3cc(Br)ccc32)C(OC(C)=O)C(OC(C)=O)C1OC(C)=O (stereo unspecified)
inactive: [1] 4.85% and -36.2% | [2] -1.9% and -27.9% | [3] 1.4% and -26.9% | [4] 5.25% and 15.2% | [5] -14.6% and -0.3% | [6] 12.5% and -19.2%

CC(=O)Nc1ccccc1Cl
inactive: [1] 31.6% and 6% | [2] 6.7% and -9.05% | [3] 14.2% and -20.4% | [4] 24.9% and -20.1% | [5] 20.2% and -15.1% | [6] -11.4% and 21.4%

CC(=O)NC(Cc1ccccc1)C(=O)O (stereo unspecified)
inactive: [1] 11.1% and -7.55% | [2] -3% and -7.6% | [3] 15.7% and 4.25% | [4] 6.3% and -52.9% | [5] 6.25% and -14.1% | [6] -18.3% and -27.1%

CCc1cc(-c2ccc(OC)cc2)c(C#N)c(=S)n1C1OC(COC(C)=O)C(OC(C)=O)C(OC(C)=O)C1OC(C)=O (stereo unspecified)
inactive: [1] 40% and 5.75% | [2] 1.35% and -4.9% | [3] -10.4% and -18.7% | [4] -20.9% and -29.4% | [5] -0.9% and 1.85% | [6] 11.2% and 7.05%

O=Nc1ccc(NO)cc1
inactive: [1] 29.9% and 34% | [2] 32.7% and 7.45% | [3] 33.5% and 20.3% | [4] -25.2% and 22.3% | [5] 3.2% and 47.5% | [6] 3.35% and 31.6%

CC(=O)OCC1OC(n2c(C)c(C)cc(C#N)c2=S)C(OC(C)=O)C(OC(C)=O)C1OC(C)=O (stereo unspecified)
inactive: [1] -18.1% and 18.2% | [2] -10.2% and -13.2% | [3] -4.8% and -4.05% | [4] -23.4% and 18.9% | [5] -2.2% and 18.7% | [6] 4.3% and 14.9%

O=C(O)CCCCC(=O)O
inactive: [1] 2.1% and -5.2% | [2] -6.65% and -1.2% | [3] -3.8% and -32.5% | [4] -30.3% and 8% | [5] -18.1% and -22.1% | [6] -5.6% and 6.85%

CC(=O)OCC1OC(Sc2nc(-c3ccc(Cl)cc3)c(C#N)c(=O)n2C2OC(COC(C)=O)C(OC(C)=O)C(OC(C)=O)C2OC(C)=O)C(OC(C)=O)C(OC(C)=O)C1OC(C)=O (stereo unspecified)
inactive: [1] 8.9% and 6.85% | [2] 7.4% and -3.8% | [3] 9.7% and -9.1% | [4] -18.6% and -12.2% | [5] 9.75% and -7.95% | [6] 2.8% and -46.5%

CC(CCC(=O)O)C1CCC2C3C(O)CC4CC(O)CCC4(C)C3CC(O)C12C (stereo unspecified)
inactive: [1] 42.7% and 3.65% | [2] 46.2% and -12.6% | [3] 45.4% and -17.3% | [4] 47.6% and 0.9% | [5] 46.7% and -9.35% | [6] 35.9% and 14.2%

CCC(C(=O)O)C(=O)O.[NH-]CC[NH-].[Pt+2]
inactive: [1] -23.6% and -13.2% | [2] -8% and -3.95% | [3] -8.05% and -16.4% | [4] -29.4% and -13.5% | [5] 1.3% and 2% | [6] -10.8% and -24%

CC(C)CC(CC(C)C)=NNc1ccc([N+](=O)[O-])cc1[N+](=O)[O-]
inactive: [1] -12.9% and -0.9% | [2] 6.5% and -18.6% | [3] -10% and -6.9% | [4] -33.3% and 19.9% | [5] 12.3% and -10.9% | [6] -13.9% and 19.4%

[B]C(=O)NC(CC(C)C)C(=O)NC1c2ccsc2C(=O)C1O (stereo unspecified) (tested in a mixture with another compound)
inactive: [1] 3.05% and 4.2% | [2] 18.6% and 22.4% | [3] 12.1% and 2.9% | [4] 2.9% and 16.6% | [5] 32.3% and 33.1% | [6] -16.1% and -21.4%

O=C1NC(CCCl)C(=O)NC1CCCl (stereo unspecified)
inactive: [1] 1.6% and -0.7% | [2] -2.05% and 4.55% | [3] -16.1% and -3.55% | [4] -10.2% and -7.55% | [5] -1.45% and 2.4% | [6] 1.6% and -1.35%

COC1OC(COC(=O)c2ccccc2)C(OC(=O)c2ccccc2)C1OC(=O)c1ccccc1 (stereo unspecified)
inactive: [1] -15.4% and 7.8% | [2] -2.5% and -10.2% | [3] -3.65% and -3.95% | [4] -28.1% and -21.9% | [5] 15.9% and -0.85% | [6] 9% and 4.6%

O=C1Nc2ccccc2C(=O)C1=Ic1ccccc1
inactive: [1] 5% and -15.9% | [2] -11.6% and -15.4% | [3] -0.55% and -9.6% | [4] -6% and -25.2% | [5] -7.1% and -4.5% | [6] 4.15% and 17.8%

NC(N)=S
inactive: [1] -10.2% and 7% | [2] -2.4% and -11.8% | [3] -6.1% and 9% | [4] 32.8% and 1.9% | [5] 3.75% and 3.8% | [6] 0.35% and -9.45%

Cc1ccc(N(O)C(C)(C)C)cc1
inactive: [1] -16.4% and -2.35% | [2] -17.9% and 7.6% | [3] -4.3% and 3.05% | [4] -3.85% and -1.2% | [5] -23.9% and 13.8% | [6] 9.15% and -11.9%

O=C(O)C(Cc1ccccc1)Cc1ccccc1
inactive: [1] -11.6% and 20.8% | [2] 4.6% and 3.1% | [3] -14.4% and 9.8% | [4] -40.1% and 29.2% | [5] -22.9% and 43.5% | [6] 3.75% and 35.2%

COC1OC2COCOC2C(O)C1O (stereo unspecified)
inactive: [1] 16.4% and 11.6% | [2] 17.1% and 7.85% | [3] 10.9% and 1.8% | [4] -53.6% and -34.5% | [5] 14.9% and 8.8% | [6] -4.9% and 5.65%

CN(C)C(c1ccccc1)C1COC2Cc3ccccc3C1O2 (stereo unspecified)
inactive: [1] -8.1% and -3.3% | [2] -4.55% and -11.4% | [3] 10.3% and -2.85% | [4] 2.05% and 6.35% | [5] -27.2% and -19.2% | [6] -6.6% and -23.6%

— PubChem BioAssay (NCI)
